The list is not random: actives were taken first. Their share in the collection is about 1.3%.
MCL1 BIM primary: MCL1-BIM-BH3 interaction inhibition (human) | GST-MCL1 / FITC-Bim-BH3 fluorescence polarization | inhibition, % at 10.9 µM | actives 0.68% (n = 320,000);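 active = inhibition above the mean inhibition of all tested compounds plus 3 SD, set per campaign, cut at about 40% in these data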;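 note: 0% = DMSO wells and 100% = unlabeled Bim-BH3 peptide control; higher means more loss of mP so more displacement of Bim peptide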
Target sequence (Q07820 whole entry, looked up): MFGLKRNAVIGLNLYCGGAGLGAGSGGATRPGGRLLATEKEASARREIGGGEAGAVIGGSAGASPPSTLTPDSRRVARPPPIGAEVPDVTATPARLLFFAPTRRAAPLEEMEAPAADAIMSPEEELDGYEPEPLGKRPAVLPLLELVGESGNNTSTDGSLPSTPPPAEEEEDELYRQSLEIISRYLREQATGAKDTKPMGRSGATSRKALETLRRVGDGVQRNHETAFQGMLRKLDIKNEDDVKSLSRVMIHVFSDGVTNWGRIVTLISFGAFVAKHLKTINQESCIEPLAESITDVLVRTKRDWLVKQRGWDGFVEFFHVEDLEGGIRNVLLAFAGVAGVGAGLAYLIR
BCLXL inh: inhibitors of human Bcl-xL; Q07817; GST-Bcl-xL / FITC-Bim BH3 peptide fluorescence polarization; inhibition, % at 10.9 µM; actives 0.7% (n = 320,000);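 active = inhibition above the mean of all tested compounds plus 3 SD, cutoff set per campaign, cut at about 30% in these data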;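 note: 0% = DMSO wells and 100% = unlabeled Bim-BH3 peptide competitor; inhibitors lower millipolarization by displacing the labeled peptide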
Target sequence (Q07817 whole entry, looked up): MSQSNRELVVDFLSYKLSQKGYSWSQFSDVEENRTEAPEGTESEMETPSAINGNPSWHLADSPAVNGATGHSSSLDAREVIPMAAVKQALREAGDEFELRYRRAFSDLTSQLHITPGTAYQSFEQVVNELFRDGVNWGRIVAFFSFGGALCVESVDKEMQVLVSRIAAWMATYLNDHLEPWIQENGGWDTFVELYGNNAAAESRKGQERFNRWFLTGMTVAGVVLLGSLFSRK
E coli Lon inh: E. coli protease La inhibition. P0A9M0. purified E. coli Lon protease, fluorescence polarization. inhibition, % at 7.94 µM. actives 0.42% (n = 360,000). AID 602123; in the data active = inhibition above about 13%, passing the limit was not always enough;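 note: 0% = enzyme with probe and DMSO and 100% = no enzyme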
GLD-1 RNA inh: GLD-1-TGE RNA interaction inhibition (C. elegans); Q17339; purified GLD-1 + fluorescein TGE RNA, fluorescence polarization; inhibition, % at 5.96 µM; actives 0.44% (n = 320,000); AID 2280;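 active = percent inhibition above a per-plate cutoff, the plate mean of test compounds plus 3 SD, cut at about 30% in these data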;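 note: 0% = DMSO wells with GLD-1 and probe and 100% = wells lacking GLD-1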
Keap1 Nrf2 FP: Keap1-Nrf2 (human) interaction inhibition. actives 0.15% (n = 340,000). Keap1 Kelch-Nrf2 peptide fluorescence polarization, 1536-well. Q14145. inhibition, % at 9.4 µM; in the data active = inhibition above about 12%;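 note: human Keap1 Kelch domain with fluorescein labeled Nrf2 9mer peptide probe; 0% = neutral control wells and 100% = peptide positive control; higher means more block of Keap1 binding to Nrf2 peptide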
LANA DNA inh: inhibitors of KSHV LANA C-terminal domain DNA binding. actives 0.078% (n = 340,000). MBP-C-LANA/FAM-LBS DNA binding, fluorescence polarization. inhibition, % at 9 µM;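 active = highest replicate inhibition at or above 60% at 9 µM, even if other replicates fall short; inactive = all replicates below 60% inhibition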;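 note: 0% = neutral control wells and 100% = 4 µM acridine orange control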
Bcl-xL conf: Bcl-xL (human) inhibition, MCL1 counter-screen confirmation. inhibition, % at 10.9 µM. shares compounds with MCL1 BIM primary. actives 54% (n = 1,700). GST-Bcl-xL / FITC-Bim BH3 peptide FP binding;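 active = inhibition above a cutoff equal to the mean inhibition of all tested compounds plus 3 SD, cut at about 30% in these data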;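 note: 0% = DMSO wells and 100% = unlabeled Bim BH3 control peptide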
MCL1 BIM confirm: MCL1-BIM-BH3 interaction inhibition, confirmation. shares compounds with MCL1 BIM primary. GST-MCL1 / FITC-Bim-BH3 fluorescence polarization. inhibition, % at 10.9 µM. actives 61% (n = 1,700). AID 2168;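 active = inhibition above the average of all tested compounds plus 3 SD, cut at about 40% in these data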;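 note: 0% = DMSO wells and 100% = unlabeled Bim-BH3 control peptide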
GLD-1 TGE cf: GLD-1 TGE RNA interaction inhibition, confirmation. AID 2459. actives 10% (n = 550). shares compounds with GLD-1 RNA inh. inhibition, % at 5.96 µM. GLD-1/FL-TGE RNA fluorescence polarization, biochemical;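 active = average inhibition across triplicates above the hit cutoff set in the primary screen, cut at about 32% in these data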;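 note: 0% = GLD-1 with RNA probe and DMSO and 100% = wells lacking GLD-1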
Keap1 TSA: Keap1 (human) Kelch domain binding; Keap1 Kelch thermal shift, delta Tm; active compounds read high; actives 8% (n = 400); AID 651823; shares compounds with Keap1 Nrf2 FP; max delta Tm, degrees C; in the data active = max delta Tm above about 0.48 degrees C
Sypro dye melt: counter-screen for Keap1 thermal shift hits: dye-only artifacts; shares compounds with Keap1 Nrf2 FP; Sypro Orange dye-only thermal melt, no protein, delta Tm; top dose 26 µM; delta Tm, degrees C (no concentration beside the values); 140 tested, under 10 active;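 active = at highest dose tested, delta Tm positive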
eLon confirm: E. coli Lon inhibition confirmation | shares compounds with E coli Lon inh | inhibition, % at 7.94 µM | actives 31% (n = 1,400) | purified E. coli Lon, fluorescence polarization; in the data active = inhibition above about 16%;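 note: 0% = enzyme with probe and DMSO and 100% = no enzyme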
Numbers without * were called inactive.

Screening N#CCCN(CCC#N)C(=O)C1c2ccccc2Oc2ccccc21 returned MCL1 BIM primary active, BCLXL inh active, E coli Lon inh active, GLD-1 RNA inh active, Keap1 Nrf2 FP 64*, LANA DNA inh 95*, Bcl-xL conf 28, MCL1 BIM confirm 29, Keap1 TSA -0.18, Sypro dye melt -32 and eLon confirm 7.
`O=C(CCNC(=O)C1CCN(S(=O)(=O)c2ccc(F)cc2)CC1)NCc1ccccc1` gave MCL1 BIM primary 6, BCLXL inh 6, E coli Lon inh 2, GLD-1 RNA inh 5, Keap1 Nrf2 FP -2 and LANA DNA inh 1.
For CN1C(=O)NC(c2ccccc2[N+](=O)[O-])C2=C1CCCC2=O (stereo unspecified) the results were MCL1 BIM primary active, BCLXL inh active, E coli Lon inh active, GLD-1 RNA inh active, Keap1 Nrf2 FP 29*, LANA DNA inh 46, Bcl-xL conf 154*, MCL1 BIM confirm 177*, Keap1 TSA 0.01, Sypro dye melt -34 and eLon confirm active.
COc1ccc(OC)c(NC(=O)c2cc3c(cc2Cl)N2CCCCCC2=NS3(=O)=O)c1 was read as E coli Lon inh -2, GLD-1 RNA inh 35*, Keap1 Nrf2 FP -2, LANA DNA inh 1 and GLD-1 TGE cf -8.
`Nc1nc(Cl)nc2c1ncn2C1OCC(O)C(O)C1O` (stereo unspecified) gave E coli Lon inh 1, Keap1 Nrf2 FP -5 and LANA DNA inh 1.
`Cn1cccc1C1C(C#N)=C(N)OC2=C1C(=O)CC(C)(C)C2` (stereo unspecified) gave MCL1 BIM primary 8, BCLXL inh 9, E coli Lon inh -2, GLD-1 RNA inh 2, Keap1 Nrf2 FP 3 and LANA DNA inh 0.
`O=C(CC(=O)NN=C1CCCCCC1)NCc1cccnc1` gave MCL1 BIM primary 2, BCLXL inh 5, E coli Lon inh -6, GLD-1 RNA inh 2, Keap1 Nrf2 FP 2 and LANA DNA inh 1.
`CCNc1cc(O)ccc1C` gave MCL1 BIM primary 164*, BCLXL inh 138*, E coli Lon inh 117*, GLD-1 RNA inh 137*, Keap1 Nrf2 FP 7, LANA DNA inh 12, Bcl-xL conf 73*, MCL1 BIM confirm 85* and eLon confirm 89*.
`CNc1ncnc2c1ncn2[C@H]1CN(Cc2cccc3ccccc23)C[C@@H](CO)O1` gave E coli Lon inh -9.
`CC1(C)c2ccccc2N2CC(=O)N(CC(N)=O)C21C` (stereo unspecified) gave MCL1 BIM primary 106*, BCLXL inh 97*, E coli Lon inh 125*, GLD-1 RNA inh 85*, Keap1 Nrf2 FP -71, LANA DNA inh -7, Bcl-xL conf 75*, MCL1 BIM confirm 103* and eLon confirm 89*.
CC1CCCCC12NC(=O)N(CC(=O)N1CCN(S(=O)(=O)c3ccc(Cl)s3)CC1)C2=O (stereo unspecified) was read as E coli Lon inh -16.
`COCCn1c(CN2CCN(c3ccccc3)CC2)nc2c1c(=O)n(C)c(=O)n2C` gave MCL1 BIM primary 38, BCLXL inh 28, E coli Lon inh 0, GLD-1 RNA inh 33*, Keap1 Nrf2 FP -2, LANA DNA inh 1 and GLD-1 TGE cf -2.
`CCOc1cc2[nH]c(=S)n(CCOC)c(=O)c2cc1OCC` gave MCL1 BIM primary 0, BCLXL inh 2, E coli Lon inh 6, GLD-1 RNA inh 0, Keap1 Nrf2 FP -7 and LANA DNA inh 0.
Screening COCCCNC(=O)c1ccc2c3c(onc13)-c1ccccc1C2=O returned MCL1 BIM primary active, BCLXL inh active, E coli Lon inh 2, GLD-1 RNA inh 197*, Keap1 Nrf2 FP 79*, LANA DNA inh 18, Bcl-xL conf active, MCL1 BIM confirm active and Keap1 TSA -0.19.
For Cc1cc(=O)oc2c(CN3CCC(C)CC3)c(O)c(Cl)cc12 the results were MCL1 BIM primary 142*, BCLXL inh 105*, E coli Lon inh 25*, GLD-1 RNA inh 119*, Keap1 Nrf2 FP 9, LANA DNA inh 11, Bcl-xL conf 80*, MCL1 BIM confirm 113* and eLon confirm 39*.
CCn1c(S(=O)(=O)O)nc2ccccc21 was read as MCL1 BIM primary -1, BCLXL inh 1, E coli Lon inh 7, GLD-1 RNA inh 3, Keap1 Nrf2 FP 4 and LANA DNA inh -4.
For CNS(=O)(=O)c1ccc(CNC[C@H]2O[C@@H](n3cc(C)c(=O)[nH]c3=O)C[C@@H]2O)cc1 the results were E coli Lon inh -6.
For NC(Cc1ccc(C(F)(F)F)cc1)c1csc(Nc2ccc(C(=O)c3ccccc3)cc2)n1 (stereo unspecified) the results were E coli Lon inh -3.

Screening results from PubChem BioAssay.
